Screening results: PubChem, several laboratories
Compounds with a hit are over-represented: about 3.1% of the library has one in this group of screens.
CF NFkB block = inhibitors of PAF-induced NF-kB signaling, primary screen, cell-based, GFP fluorescence, uHTS. KKLEB NF-kB-GFP reporter, GFP fluorescence overnight. inhibition, % at 5 µM. 0.86% of 360,000 active;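 active = at least 50% inhibition at 5 µM, scaled per plate between neutral and stimulator controls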;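 note: PAF is a Pseudomonas aeruginosa culture filtrate used as stimulus; plate controls were PAF-stimulated DMSO wells for no effect and unstimulated DMSO wells for full effect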
KKLEB tox = cytotoxicity in KKLEB CF airway cells, primary screen, cytotoxicity control for CF NF-kB inhibitor project, cell-based, uHTS, fluorescence assay plates; activity change (cytotoxicity), % at 5 µM; AID 602141, 2011; KKLEB CF airway cells viability, ATPlite luminescence, overnight; active compounds read low; cells stimulated with P. aeruginosa culture filtrate; 0.36% of 360,000 active;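 active = corrected activity change at or below -50% at 5 µM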
HIF-2a inh = HIF-2a reporter inhibitors, primary screen, luminescence, 786-0 RCC cells. 786-0 RCC cells HIF-2a reporter, luciferase luminescence, overnight. inhibition, % at 18.8 µM. 0.72% of 360,000 active. AID 624352, 2012;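 active = inhibition of the luminescence signal of 40% or more relative to plate controls, in a single-dose primary screen at 18.75 µM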
MITF TRPM1 inh = inhibitors of MITF-dependent TRPM1 promoter reporter, primary screen, cell-based, SK-MEL-5, single point, luciferase; AID 488899, 2010; 0.83% of 330,000 active; SK-MEL-5 TRPM1 promoter luciferase, 24 h; inhibition, % at 12.5 µM;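 active = mean inhibition across replicates of 60% or more, whatever share of single replicates reaches that level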
Peg3 promoter = Peg3 promoter-driven luciferase inhibitors, primary screen, cell-based, HeLa, luciferase luminescence; inhibition, % at 20 µM; HeLa PEG-Prom luciferase reporter, overnight; AID 588405, 2011; 1.7% of 360,000 active;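 active = inhibition of at least 50% at 20 µM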
ABHD5-PLIN5 inh = ABHD5-PLIN5 interaction inhibitors, primary screen, cell lysate, split luciferase complementation, luminescence; Perilipin-5 (Homo sapiens) + 1-acylglycerol-3-phosphate O-acyltransferase ABHD5 (Homo …; Split G. princeps luciferase complementation, 4 h; inhibition, % at 4 µM; 0.78% of 360,000 active; AID 602281, 2012;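 active = inhibition above the mean inhibition across every tested compound plus 3 SD, cut at about 22% in these data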;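 note: 0% = DMSO only wells and the 100% control is not disclosed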
Starred values were filed as active, the others as inactive.

Screening CC(C)c1ccc(N2C(=O)NC(=O)/C(=C/C=C/c3ccco3)C2=O)cc1 returned CF NFkB block 84*, KKLEB tox -20, HIF-2a inh 17, MITF TRPM1 inh 99*, Peg3 promoter 74* and ABHD5-PLIN5 inh 22*.
COc1ccc(C(O)CNC(C)C)c(F)c1OC (configuration not stated) was read as CF NFkB block 18, KKLEB tox -11, HIF-2a inh 4, MITF TRPM1 inh -11, Peg3 promoter -2 and ABHD5-PLIN5 inh 9.
For C[C@H](CO)N1C[C@H](C)[C@@H](CN(C)C(=O)Oc2ccc3ccccc3c2)OCc2cn(nn2)CCCC1=O the results were CF NFkB block 0, KKLEB tox -4, HIF-2a inh 0, Peg3 promoter -9 and ABHD5-PLIN5 inh 4.
`CC(C)(C)c1cc(C=C(C#N)C#N)cc(C(C)(C)C)c1O` gave CF NFkB block 47, KKLEB tox 17, HIF-2a inh -24, MITF TRPM1 inh 84*, Peg3 promoter 56* and ABHD5-PLIN5 inh 3.
`O=c1[nH]c2ccccc2n1C1CCN(C(c2ccccc2OC(F)(F)F)c2nnnn2-c2ccc3c(c2)OCCO3)CC1` (configuration not stated) gave CF NFkB block 83*, KKLEB tox -86*, HIF-2a inh -44, Peg3 promoter 89* and ABHD5-PLIN5 inh 18.
`CCCCCc1nc2ccccc2c(=O)n1-c1ccccc1[N+](=O)[O-]` gave CF NFkB block -2, KKLEB tox -26, HIF-2a inh 18, MITF TRPM1 inh -7, Peg3 promoter 24 and ABHD5-PLIN5 inh 0.
CCOC(=O)[C@]12Cc3ccc4ccccc4c3[C@H]1N(Cc1ccccc1)C(=O)c1ccccc12 was read as HIF-2a inh 15 and ABHD5-PLIN5 inh -9.
CC(C)C(NC(=O)C(C(C)C)N(C)C)C(=O)N(C)C(C(=O)N1CCCC1C(=O)N1CCCC1C(=O)NCc1ccccc1)C(C)C (configuration not stated) was read as CF NFkB block 64*, KKLEB tox -42, HIF-2a inh 31, MITF TRPM1 inh 65*, Peg3 promoter -3 and ABHD5-PLIN5 inh -9.
Screening Cc1ccc2c(c1Cl)NC(C(=O)O)C1CC(Sc3ccccc3[N+](=O)[O-])C(Cl)C21 (configuration not stated) returned CF NFkB block 12, KKLEB tox 0, HIF-2a inh 14, MITF TRPM1 inh -9, Peg3 promoter 36 and ABHD5-PLIN5 inh 1.
Fc1ccc(C(OCCN2CCN(CCCc3ccccc3)CC2)c2ccc(F)cc2)cc1 was read as CF NFkB block 21, KKLEB tox -25, HIF-2a inh -7, MITF TRPM1 inh 42, Peg3 promoter 67* and ABHD5-PLIN5 inh 3.
CC(=O)O/C(=C1\CC2C3CC=C4CC(OC(C)=O)CCC4(C)C3CCC2(C)C1=O)C(F)(F)F (configuration not stated) was read as CF NFkB block 8, KKLEB tox 9, HIF-2a inh 6, MITF TRPM1 inh 14, Peg3 promoter 63* and ABHD5-PLIN5 inh 4.
For CN(C)C1CCc2[nH]c3c(F)cc(F)cc3c2C1 (configuration not stated) the results were CF NFkB block -10, KKLEB tox 4, HIF-2a inh -14, Peg3 promoter -58 and ABHD5-PLIN5 inh 1.
Screening O=C1NCN(c2ccccc2)C12CCN(C(c1cccc3ccccc13)c1nnnn1Cc1ccccc1)CC2 (configuration not stated) returned CF NFkB block 42, KKLEB tox -11, HIF-2a inh -5, Peg3 promoter 28 and ABHD5-PLIN5 inh -1.
For O=C1NCN(c2ccccc2)C12CCN(C(c1cccc3ccccc13)c1nnnn1-c1ccc3c(c1)OCCO3)CC2 (configuration not stated) the results were CF NFkB block 10, KKLEB tox -1, HIF-2a inh 15, Peg3 promoter 26 and ABHD5-PLIN5 inh 2.
CCN(CC)CC(O)c1ccc(C2CCCC2)cc1 (configuration not stated) was read as CF NFkB block 25, KKLEB tox -4, HIF-2a inh 14, MITF TRPM1 inh 0, Peg3 promoter -6 and ABHD5-PLIN5 inh 7.
`CC(=O)OC1C(O)C2=C3C4(C)C1C(C)(C)C(=O)CC4C3(O)C(OC(C)=O)C1(CC1C)C2=O` (configuration not stated) gave HIF-2a inh 21 and ABHD5-PLIN5 inh 22*.
For CC(=O)O[C@@H]1/C=C/[C@](C)(O)C[C@@H](C)C/C=C/[C@H]2[C@@H]3O[C@]3(C)[C@@H](C)[C@H]3[C@H](Cc4ccccc4)NC(=O)[C@@]312 the results were CF NFkB block 55*, KKLEB tox -53*, HIF-2a inh -43, Peg3 promoter 39 and ABHD5-PLIN5 inh 4.
c1ccc2c(c1)[nH]c1cnccc12 was read as CF NFkB block -12, KKLEB tox 4, HIF-2a inh 9, MITF TRPM1 inh -5, Peg3 promoter -2 and ABHD5-PLIN5 inh -4.
Screening COc1cccc(C(c2nnnn2-c2ccc3c(c2)OCCO3)N2CCC(n3c(=O)[nH]c4ccccc43)CC2)c1OC (configuration not stated) returned CF NFkB block 85*, KKLEB tox -90*, HIF-2a inh -45, Peg3 promoter 49 and ABHD5-PLIN5 inh 7.
For C[C@H]1CCC/C=C/[C@@H]2C[C@H](O)C[C@H]2[C@@H](O)/C=C/C(=O)O1 the results were CF NFkB block 64*, KKLEB tox -47, HIF-2a inh 39, MITF TRPM1 inh 89*, Peg3 promoter 59* and ABHD5-PLIN5 inh -8.
Screening CN(CC1COc2ccccc2O1)c1nc(-c2cccnc2)nc2ccccc12 (configuration not stated) returned CF NFkB block 1, KKLEB tox 1, HIF-2a inh 16, MITF TRPM1 inh -17, Peg3 promoter 51* and ABHD5-PLIN5 inh -1.
`O=C1NCN(c2ccccc2)C12CCN(C(c1ccccc1OC(F)(F)F)c1nnnn1Cc1ccccc1)CC2` (configuration not stated) gave CF NFkB block 39, KKLEB tox -26, HIF-2a inh -10, Peg3 promoter 91* and ABHD5-PLIN5 inh -1.
Screening C#C[C@]1(O)CCC2C3C(=O)C=C4C(Cl)=CCC[C@]4(C)C3CC[C@@]21C (some centres not stated) returned CF NFkB block 44, KKLEB tox -18, HIF-2a inh 21, MITF TRPM1 inh 0, Peg3 promoter 38 and ABHD5-PLIN5 inh 0.
